# High-throughput results: PubChem, Sanford-Burnham Center for Chemical Genomics
# These entries were drawn from the full list.
# CYP2C19 activ: human CYP2C19 activators, primary screen, biochemical, luminescence; Cytochrome P450 2C19 (Homo sapiens), P33261; 96,000 tested, under 10 active; recombinant CYP2C19, luciferin-H EGE luminescence; active compounds read high; 0 = fully inhibited enzyme, 1 = untreated enzyme; activation factor at 5 µM;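 active = activation factor of at least 2 at 5 µM in the primary screen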;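 note: 0 = wells with 2.5 mM tranylcypromine and 1 = vehicle-only wells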
# CYP2C9 act: human CYP2C9 activators, primary screen, biochemical, luminescence. Cytochrome P450 2C9 (Homo sapiens), P11712. recombinant CYP2C9, luciferin-H conversion; active compounds read high; factor 1 = untreated enzyme, 0 = blocked. activation factor at 5 µM. 96,000 tested, 1.4% active;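 active = activation factor of 2 or more for CYP2C9 at a 5 µM dose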;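 note: 0 = sulfaphenazole-blocked wells and 1 = vehicle-only wells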
# CYP2C9 inh: blockers of cytochrome P450 2C9 activity – biochemical, luminescence, ADME assay, primary screen; P11712; CYP2C9 Supersomes, luciferin-H conversion; inhibition, % at 5 µM; 96,000 tested, 20% active; AID 777, 2007;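 active = blocking of liver enzyme CYP2C9 beyond about 50% at 5 µM, limit read from the data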
# CYP2C19 inhib: blockers of cytochrome P450 2C19 activity – biochemical, luminescence, ADME assay, primary screen; AID 778, 2007; CYP2C19 Supersomes, luciferin-H EGE luminescence, 30 min; 96,000 tested, 21% active; P33261; inhibition, % at 5 µM;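 active = CYP2C19 inhibition above a set limit at 5 µM in the primary screen, cut at about 50% in these data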;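 note: plate controls were negative control wells for no effect and 2.5 mM tranylcypromine positive control for full effect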
# PTK2B oligo ant: antagonists of Pyk2 self-association, primary screen, Q293 cells, FERM NanoBiT luminescence, HTS | z-score (the deposit names both 25 µM and 10 µM) | AID 1347419, 2020 | active compounds read low | 99,000 tested, 0.83% active | Protein-tyrosine kinase 2-beta (Homo sapiens), Q14289;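 active = Z-score of -3 or lower, scaled per plate to the spread of control and sample wells; inactive = z-score above -3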;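 note: negative z-score means lost luminescence so less FERM oligomerization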
# * hit, by the source's call; · = no result shown.
SMILES,CYP2C19 activ,CYP2C9 act,CYP2C9 inh,CYP2C19 inhib,PTK2B oligo ant
CO/N=C(/CS(=O)c1ccc(Br)cc1)c1ccc(OC)cc1 (stereo unspecified),0,0.1,88*,100*,-0.07
CC1=C(C(=O)NCc2ccc3c(c2)OCO3)C2(CCC(C)CC2)OC1=O (stereo unspecified),0.3,0.2,85*,66*,·
CCC(C)NC(=O)C(Cc1ccccc1)n1cccc1 (stereo unspecified),0.4,0.4,60*,62*,·
CCn1cc(C(=O)NCC2CCCO2)c(=O)c2cc(S(=O)(=O)N3CCCCCC3)ccc21 (stereo unspecified),0.8,0.4,57*,18,0.68
O=C1c2ccccc2C(=O)N1CC1=CCS(=O)(=O)C1,1,1.3,-26,0,-0.28
CCCOc1ccc(Br)cc1/C=N/O,0.7,0.7,26,34,1.3
CCOC(=O)c1ccccc1NC(=O)/C(C)=C/C(=O)O,1.2,1.2,-19,-18,0.87
CCn1cc(C(=O)NC2CCCCCC2)c2cc(OC)c(OC)cc2c1=O,1,0.9,6,4,-0.08
Cn1c(CSCc2ccc(Cl)cc2)nnc1SCC(=O)Nc1nc2ccccc2s1,0.9,0.9,13,6,1.6
Cc1nnc(SCC(=O)Nc2nsc(-c3ccccc3)n2)s1,1,0.9,9,-2,-0.24
O=C(CCN1C(=O)COc2ccccc21)N1CCCCC1,0.7,0.9,8,30,0.72
CCNc1nc(NCC)nc(C(=O)OCCO)n1,0.9,1.1,-10,8,·
Cc1cc(C)cc(NC(=S)NCCN2CCOCC2)c1,·,·,·,·,0.71
CC/C(=N\NC(=O)c1ccc(-c2ccccc2)cc1)C12CC3CC(CC(C3)C1)C2,0.3,0.6,39,67*,-0.56
